Compound activity (PubChem)
USP1-UAF1 inh: blocks the human USP1/UAF1 deubiquitinase complex | 390,000 tested, 0.23% active | recombinant USP1/UAF1, Ub-Rhodamine cleavage fluorescence | AID 743255 | Potency, µM (series often up to 57.1 µM), without a hit: at the top dose activity change, negative = inhibition, actives largely listed as inhibitors | O94782; active = well fitted inhibition curve with a large enough effect; inconclusive = small, poorly fitted or top-dose-only effect; inactive = no such curve, though single readings can be large or run the other way; note: potency is the fitted concentration of half-maximal effect; % is set by controls: 0 for no effect and ±100 for the full control effect; nearly all actives have a fitted effect of over 60% in size
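USP1/UAF1 complex (1 nM) preincubated 15 min at room temperature with compound, then Ub-Rho substrate (150 nM final) added. Kinetic fluorescence at 480/540 nm over 6 reads at 60 s intervals; 50 mM HEPES pH 7.8, 0.5 mM EDTA, 0.1 mg/ml BSA, 1 mM TCEP, 0.01% Tween-20.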
TRHR ag: TRH receptor (human) agonism. P34981. TRHR cells, calcium flux fluo-8, FDSS agonist mode. activation, % at 2 µM. 360,000 tested, 0.18% active. AID 493084; note: 0% is about no effect
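Fluo-8-loaded TRHR cells; 10 s baseline, compound added, kinetic Ca2+ fluorescence read 1/s, agonist mode.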
D1 antag: blocks dopamine activation of the human D1 receptor. P21728. HEK293 TREx D1 cells, calcium flux, dopamine EC80; stronger effect = lower value. activity change, negative = inhibition, % at 10 µM. 360,000 tested, 3.2% active; in the data active = activity change below about -30%; note: % is set by controls: 0 for no effect and ±100 for the full control effect
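Kinetic fluorescence of a calcium dye serves as the read-out. D1-expressing Hek293 Trex cells, induced overnight at 30 C, are exposed to compound for 180 s before an EC80 dopamine addition, then read 180 s further.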
D1 PAM: enhances dopamine response at the human D1 receptor; HEK293 TREx D1 cells, calcium flux, dopamine EC20 potentiation; potentiation, % at 10 µM; 360,000 tested, 0.036% active; in the data active = potentiation above about 30%; note: 0% is about no effect
D1 agonist: activates the human D1 dopamine receptor; 360,000 tested, 1% active; HEK293 T-REx D1 cells, calcium flux, agonist mode; activation, % at 2 µM; P21728; note: 0% is about no effect
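Inducible HEK293 T-REx D1 cells, force-coupled to calcium signalling, were plated at 4000 cells/well with tetracycline and held overnight at 30 C. After no-wash calcium dye loading, compound-evoked calcium rise over 180 s flagged agonists.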
TRHR PAM: allosterically enhances the human TRH receptor | enhancement, % at 2 µM | AID 493056 | P34981 | 360,000 tested, 0.66% active | TRHR cells, fluo-8 calcium fluorescence, EC20 TRH enhancement; in the data active = enhancement above about 30%; note: 0% is about no effect
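Enhancer read-out: after compound pinning and an initial kinetic agonist-mode read, an EC20 of TRH (10 nM final) was injected and fluo-8 calcium signal (Ex 480/Em 530) followed at 1 s/cycle for 100 cycles in TRHR-expressing cells.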
Starred values were filed as active, the others as inactive; ! = not active in a repeat. Compounds with a hit are over-represented: about 4.4% of the library has one in this group of screens. Cut-off read from the data, not from the text of the source, unless noted: active = activation above about 30%; inactive = the rest.

Screening COC(=O)c1ccc(NC(=O)c2ccc3nc(C)sc3c2)cc1 returned USP1-UAF1 inh 0%, TRHR ag -1, D1 antag -2, D1 PAM -6, D1 agonist 7 and TRHR PAM -2.
`CC(C(=O)Nc1ccc2c(c1)OCCO2)n1nnc(-c2ccccc2)n1` (configuration not stated) gave USP1-UAF1 inh -14%, TRHR ag 0, D1 antag -53*, D1 PAM 3, D1 agonist 14 and TRHR PAM 29.
`CC1(C)Cc2c(C#N)c(N3CCN(C(=O)c4ccccc4)CC3)nc(-c3ccco3)c2CS1` gave USP1-UAF1 inh -6%, TRHR ag -1, D1 antag 8, D1 PAM 0, D1 agonist 1 and TRHR PAM 33*.
COc1ccccc1C1C=C(c2ccc(Cl)cc2)Nc2nc(-c3ccc(Cl)cc3)nn21 (configuration not stated) was read as USP1-UAF1 inh -12%, TRHR ag 2, D1 antag -12, D1 PAM -2, D1 agonist 11 and TRHR PAM -1.
`O=C(CNC1CCCCC1)Nc1ccc(S(=O)(=O)N2CCCCC2)cc1` gave USP1-UAF1 inh -11%, TRHR ag -1, D1 antag 3, D1 PAM 43*, D1 agonist 153* and TRHR PAM -5.
Screening COC(=O)c1ccccc1NC(=O)Cn1c(=O)n(Cc2ccc(C(=O)NCc3ccc4c(c3)OCO4)cc2)c(=O)c2ccccc21 returned USP1-UAF1 inh -25%, TRHR ag 2, D1 antag 9, D1 PAM -1, D1 agonist 15 and TRHR PAM -1.
Screening COc1cc(N2CCCC2)c(OC)cc1/C=c1/sc2nc3ccccc3n2c1=O returned TRHR ag 18, D1 antag -18, D1 PAM -6, D1 agonist 47* and TRHR PAM -7.
Screening COc1cc(NC(=O)N2CCN(c3cc(-c4noc(C)n4)ccc3C)CC2)cc(OC)c1OC returned USP1-UAF1 inh -15%, TRHR ag -1, D1 antag -10, D1 PAM -4, D1 agonist 1 and TRHR PAM -2.
Cc1ccc(C2C3=C(CCCC3=O)OC3=C2C(=O)CCC3)cc1 was read as USP1-UAF1 inh -4%, TRHR ag -1, D1 antag 0, D1 PAM 1, D1 agonist 3 and TRHR PAM 40*.
Screening CNC(=O)COc1ccc(NC(=O)CCn2nc(-c3ccc(C)cc3)c3ccccc3c2=O)cc1 returned USP1-UAF1 inh -27%, TRHR ag -1, D1 antag -15, D1 PAM -2, D1 agonist 1 and TRHR PAM 1.
For COc1ccc(CC(=O)Oc2ccc(C)cc2C)cc1 the results were USP1-UAF1 inh -19%, TRHR ag 0, D1 antag -23, D1 PAM -7, D1 agonist 13 and TRHR PAM -2.
`COc1ccccc1NC(=O)Nc1ccc(N2CCOCC2)cc1` gave USP1-UAF1 inh -28%, TRHR ag 1, D1 antag -43*, D1 PAM 0, D1 agonist -1 and TRHR PAM 7.
`O=C(NCc1ccc(OC(F)(F)F)cc1)c1cccc2c1C(=O)c1ccc(N3CCC(Cc4ccccc4)CC3)cc1S2(=O)=O` gave USP1-UAF1 inh 390%.
`O=S(=O)(c1cccc(C(F)(F)F)c1)N1CCN(c2nc(-c3cccs3)nc3cc(Cl)ccc23)CC1` gave TRHR ag -1, D1 antag 30, D1 PAM 4, D1 agonist 2 and TRHR PAM 0.
For O=C(/C=C/c1cccc(F)c1)NCc1ccc2c(c1)OCO2 the results were USP1-UAF1 inh -19%, TRHR ag -1, D1 antag -35*, D1 PAM -8, D1 agonist 5 and TRHR PAM 7.
For CCC(C)n1c(=O)c2sccc2n2c(CCCC(=O)NCc3ccccc3Cl)nnc12 (configuration not stated) the results were USP1-UAF1 inh -9%, TRHR ag 0, D1 antag 12, D1 PAM -4, D1 agonist 2 and TRHR PAM 0.
Screening COc1cccc(CNC(=O)c2ccc(Cn3c(SCc4ccccc4)nc4cccnc43)cc2)c1 returned USP1-UAF1 inh -11%, TRHR ag 0, D1 antag -2, D1 PAM -1, D1 agonist 14 and TRHR PAM 7.
CCN1C(C(=O)c2ccccc2)=C(OC(=O)c2ccccc2OC)c2ccccc2S1(=O)=O was read as USP1-UAF1 inh -13%, TRHR ag 0, D1 antag -4, D1 PAM -4, D1 agonist 6 and TRHR PAM -11.
For O=C(N/N=C/c1ccc(-c2ccccc2)o1)c1ccccc1O the results were USP1-UAF1 inh -24%, TRHR ag -1, D1 antag -32*, D1 PAM -12, D1 agonist 9 and TRHR PAM -2.
COc1ccc(S(=O)(=O)NCc2cccnc2)cc1 was read as USP1-UAF1 inh -2%, TRHR ag 0, D1 antag 11, D1 PAM -3, D1 agonist 2 and TRHR PAM 4.
For NC(=O)C1CCN(C(=O)C2CC(=O)N(c3ccc4c(c3)OCCO4)C2)CC1 (configuration not stated) the results were USP1-UAF1 inh -18%, TRHR ag 0, D1 antag -34*, D1 PAM -13, D1 agonist 0 and TRHR PAM 1.
Screening CCCC(=O)n1nc(-c2cccnc2)nc1NCc1ccccc1 returned USP1-UAF1 inh -10%, TRHR ag 0, D1 antag -42*!, D1 PAM -4, D1 agonist 1 and TRHR PAM -1.
O=C(NNC(=O)C1CCN(C(=O)Nc2ccccc2)CC1)c1ccc(F)cc1 was read as USP1-UAF1 inh -18%, TRHR ag 1, D1 antag 6, D1 PAM -2, D1 agonist 1 and TRHR PAM -9.
Screening OC(COc1ccc(CNCCc2ccc(C(F)(F)F)cc2)cc1)CN1CCCCC1 (configuration not stated) returned USP1-UAF1 inh -21%, TRHR ag 5, D1 antag -38*, D1 PAM -3, D1 agonist 35* and TRHR PAM 5.
Screening CCc1ccc(NC(=O)C2CCC(CNS(=O)(=O)c3ccc4c(c3)C(C)(C)C(=O)N4C)CC2)cc1 (configuration not stated) returned USP1-UAF1 inh -9%, TRHR ag 1, D1 antag -4, D1 PAM -1, D1 agonist 5 and TRHR PAM -1.
`Cn1c(=O)oc2cc(S(=O)(=O)Nc3ccc(O)cc3)ccc21` gave USP1-UAF1 inh -24%, TRHR ag 0, D1 antag -31*!, D1 PAM -1, D1 agonist 8 and TRHR PAM -2.
